Compound activity from PubChem BioAssay.
Sampled rows, rich in hits. Any-hit rate of the full collection: about 8.3%.
BCR signal inh: qHTS Assay to Find Inhibitors of Chronic Active B-Cell Receptor Signaling; ABC-DLBCL IkBa-CBG/CBR reporter, luminescence ratio, 4 h; Potency, µM (series often up to 46.1 µM), for inactives: at the top dose activity change, negative = inhibition, actives largely listed as inhibitors; 340,000 compounds, 0.05% hits; AID 493014, 2011; active means well fitted inhibition curve with a large enough effect in the signal ratio, with a control signal flat, not every such curve was filed as active; inconclusive means small, poorly fitted or top-dose-only effect, or effect the other way, or a change in a side signal; the % refers to the signal ratio;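 further: potency means the concentration at half of the fitted maximal effect; plate controls were basal doxycycline-induced cells for no effect and cells given 10 µM MG132 for full effect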
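Compounds up to 46 uM were incubated four hours with TMD8 cells whose green CBG68 luciferase is fused to IkappaBalpha; red CBR luminescence normalised the signal, and concentration-effect curves were fitted to fusion, red and ratio data.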
Giardia kill: Small Molecules that selectively kill Giardia lamblia: qHTS | Giardia lamblia trophozoite viability | activity change, % at 7.66 µM, hits read low | 340,000 compounds, 0.15% hits | AID 540267, 2011; in the data active means activity change below about -80%; inconclusive means between about -30% and that limit;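 further: parasites exposed to compound for two days anaerobically before the ATP read; on the % scale 0 is the no-effect control and ±100 the full control effect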
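Viability, read as ATP luminescence: trophozoites at 100 cells/well, compound added, 48 hrs anaerobic at 37 deg C, then 15-30 min room-temperature development before reading.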
Gal4-VP16 FLuc: VP16 counterscreen qHTS for inhibitors of ROR gamma transcriptional activity. Drosophila S2 Gal4-VP16 UAS-luciferase, luminescence, 20 h. Potency, µM (titrated, usually from 53.6 µM), inactives show at the highest dose activity, negative = inhibition, actives largely listed as inhibitors. 310,000 compounds, 3.5% hits. AID 2546, 2010;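 further: Gal4-VP16 expression switched on by copper sulfate through the metallothionein promoter; potency means the concentration at half of the fitted maximal effect; on the % scale 0 is the no-effect control and ±100 the full control effect; nearly all actives have a fitted effect of over 50% in size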
MCF10A rereplic: A quantitative high throughput screen for small molecules that induce DNA re-replication in MCF 10a normal breast cells. 350,000 compounds, 2.9% hits. Potency, µM (highest dose often 46.1 µM), without a hit: at the top dose activity, positive = re-replication, hits mostly activators. AID 624296, 2012. MCF 10A DNA re-replication, Hoechst nuclear intensity, 48 h; further: potency means the concentration at half of the fitted maximal effect; % of control where 0% means no effect; nearly all actives have a fitted effect of over 50% in size
RORgamma inh: qHTS for inhibitors of ROR gamma transcriptional activity; Drosophila S2 Gal4-RORgamma UAS-luciferase reporter, 20 h; Potency, µM (highest dose often 53.6 µM), for inactives: top-dose activity change, negative = inhibition, most hits filed as inhibitors; 310,000 compounds, 5.4% hits; AID 2551, 2010; further: potency means the concentration at half of the fitted maximal effect; on the % scale 0 is the no-effect control and ±100 the full control effect; nearly all actives have a fitted effect of over 60% in size
Target sequence (P51450 whole entry, looked up, the tested form may be a part): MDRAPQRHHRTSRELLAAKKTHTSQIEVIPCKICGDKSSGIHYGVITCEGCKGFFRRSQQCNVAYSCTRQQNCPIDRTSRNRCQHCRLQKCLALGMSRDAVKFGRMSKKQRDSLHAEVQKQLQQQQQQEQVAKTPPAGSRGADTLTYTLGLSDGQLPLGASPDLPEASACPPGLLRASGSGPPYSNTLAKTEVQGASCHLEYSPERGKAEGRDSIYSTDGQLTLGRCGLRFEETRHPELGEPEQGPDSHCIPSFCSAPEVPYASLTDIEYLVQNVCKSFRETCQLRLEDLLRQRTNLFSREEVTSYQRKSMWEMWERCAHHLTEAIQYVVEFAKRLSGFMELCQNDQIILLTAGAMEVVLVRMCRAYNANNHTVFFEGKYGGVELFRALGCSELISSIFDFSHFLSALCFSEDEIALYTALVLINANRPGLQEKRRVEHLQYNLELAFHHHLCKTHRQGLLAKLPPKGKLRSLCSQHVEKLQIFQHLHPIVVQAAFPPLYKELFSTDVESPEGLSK
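Read-out: Photinus luciferase luminescence; inhibitors lower reporter signal. Insect Schneider cells with Gal4-ROR gamma fusion under metallothionein promoter, UAS reporter; 700 uM final copper sulfate induction, 20 hr, ambient temperature.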
SW480 rereplic: A quantitative high throughput screen for small molecules that induce DNA re-replication in SW480 colon adenocarcinoma cells | SW480 DNA re-replication, Hoechst DNA content imaging, 48 h | 340,000 compounds, 1.8% hits | Potency, µM (top dose mostly 46.1 µM), for the others: at the top dose re-replication activation, hits mostly activators; further: potency means the concentration at half of the fitted maximal effect; % of control where 0% means no effect; nearly all actives have a fitted effect of over 55% in size
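DNA re-replication was detected as more nuclei of elevated Hoechst intensity after 48 hr exposure to compound (23 nL pinned per well of 250 cells).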
Numbers without * were called inactive; ? = inconclusive; . = no result given; [ ] = remark or other dose. Unless noted, the call rests on the fitted dose curve; in most records, active means well fitted curve in the direction sought with a large enough effect; inconclusive means small, poorly fitted or top-dose-only effect, or another doubt; inactive means no such curve, though single readings can be large; an effect the other way counts as inactive or inconclusive.

SMILES	BCR signal inh	Giardia kill	Gal4-VP16 FLuc	MCF10A rereplic	RORgamma inh	SW480 rereplic
CCOCC(=O)Nc1cc(C(F)(F)F)ccc1Oc1cccc(Br)c1	?	3	13%	3%	25%	-3%
COc1ccc(/C=C/C(=O)N2CCNC(=O)C2)c(OC)c1	?	0	9%	1µM*	41%	8%
C=CCn1c(C(C)NC(=O)c2cccs2)n[nH]c1=S (centres undefined)	-3%	-5	-2%	7%	10µM*	1%
COc1cc2c(cc1NC(=O)COC(=O)[C@@H](NC(=O)c1ccccc1)C(C)C)oc1ccccc12	19%	-8	?	19%	8.9µM*	0%
O=C(CS(=O)(=O)c1ccc(F)cc1)Nc1nnc(-c2cccs2)o1	-26%	-8	.	-11%	.	-85%
CN(C)c1ccc(/C=N/NC(=O)c2sccc2-n2cccc2)cc1	-13%	7	?	-48%	11µM*	0%
C=CCn1c(=S)[nH]c2sc3c(c2c1=O)CCC3	24%	13	?	13%	0.1µM*	-5%
CCCCCC(=O)NNC(=O)Cc1ccc([N+](=O)[O-])cc1	1%	-16	-12%	-3%	18%	-6%
Cc1cccc(C(=O)N/N=C2\CS(=O)(=O)N(C)c3ccsc32)c1	0%	5	-26%	-3%	?	?
C/C(=N\NC(=O)CCc1ccccc1)C1C(=O)c2ccccc2C1=O	?	-21	2µM*	18%	0.56µM*	?
CC12CCC=CC1C(c1cccc(Br)c1)N(Cc1ccccc1)C2=O (centres undefined)	.	-4	13µM*	.	?	.
CC1Cc2ccccc2N1C(=O)CNCCCN(C)C (centres undefined)	6%	-7	5%	6%	-4%	-2%
NC(=O)c1nsnc1-c1ccccc1O	?	-20	11%	-2%	22µM*	-9%
O=C(C1CC(=O)N(c2ccccc2F)C1)N1CCOCC1 (centres undefined)	1%	4	.	0%	.	-10%
N=C1C(c2ccccc2)=C(O)CN1c1ccccc1	5%	15	10%	-4%	20%	-7%
CCC(CC)C(=O)Nc1c2c(nn1-c1ccc(F)cc1)CS(=O)(=O)C2	5%	-5	2%	3%	6%	1%
COc1ccc(NC(=O)c2ccc(N3CCCC3=O)cc2)cc1Cl	7%	-21	.	3%	.	2%
CCCN(CCC)C(=O)Cc1coc2ccc3ccccc3c12	7%	7	0%	0%	-22%	2%
CCCCC/C=C\C/C=C\C[C@H](O)/C=C/C=C\CCCC(=O)O	.	.	-5%	.	3%	.
Cc1cccn2c(=O)c3cc(C(=O)NC4CCCC4)n(C)c3nc12	?	9	-14%	13µM*	22%	4.6µM*
CC(C)CC1(C)N=C(c2ccccc2)C(=S)N1 (centres undefined)	0%	2	2.8µM*	-15%	2.8µM*	5%
COc1cc(C(=O)Nc2ccc3c(c2)C(=O)c2ccccc2C3=O)cc(OC)c1OC	-4%	4	6%	-3%	26%	-4%
O=C(CCC(=O)Nc1ccc(Cl)cc1)N/N=C/c1ccc2c(c1)OCO2	?	0	14µM*	-2%	-14%	-19%
CC(C)(C)NC(=O)COC(=O)c1cc(F)c(F)cc1Cl	28%	-7	18%	-2%	34%	-1%
CC1C/C(=N\NC(N)=S)c2cc(Cl)ccc2S1 (centres undefined)	?	-13	2µM*	24%	0.63µM*	-2%
SMILES	BCR signal inh	Giardia kill	Gal4-VP16 FLuc	MCF10A rereplic	RORgamma inh	SW480 rereplic
Cc1nnc2ccc(-c3cccc(NS(C)(=O)=O)c3)nn12	1%	18	11%	3%	-8%	-11%
Cc1cc(C(F)(F)F)c(C#N)c(SCC(=O)Nc2nc3cc(Br)ccc3s2)n1	0%	-6	?	13µM*	-4%	?
CC1Cc2cc(S(=O)(=O)NCc3ccc(F)cc3)ccc2N1C(=O)C1CCC1 (centres undefined)	-4%	.	.	.	.	.
O=c1c2oc3ccccc3c2[nH]c(=S)n1-c1ccccc1	?	1	5µM*	15%	?	-16%
CC1(C)C2CCC1(C)C(Nc1ccccc1)C2 (centres undefined)	9%	-3	-8%	?	2%	6%
Cc1ccsc1/C=N\NC(=O)c1cc(C(C)(C)C)[nH]n1	?	7	20µM*	1%	10µM*	13%
COC(=O)CN1C(=S)N(c2ccc(Cl)cc2)C(=O)C1CC(=O)Nc1ccc(Cl)cc1 (centres undefined)	?	13	-10%	?	?	-3%
N#C/C(=C(\O)Cc1ccccc1)c1nc2ccccc2[nH]1	5%	0	?	17%	2.8µM*	?
CCc1ccc2c(c1)/C(=C/C(=O)c1cccs1)C(=O)N2	?	3	10µM*	?	5.6µM*	9.2µM*
Cn1nccc1C(=O)N/N=C/c1c(O)ccc2ccccc12	-28%	-15	2.8µM*	16µM*	3.2µM*	?
COC(=O)C1=C(C)NC2=C(C(=O)CCC2)C1c1cn(Cc2ccc(Cl)cc2Cl)nc1-c1ccccc1 (centres undefined)	?	-10	-1%	?	14%	?
CCC(Oc1cc(Cl)ccc1Cl)C(=O)N1CCCN(C)CC1 (centres undefined)	-1%	3	-9%	3%	-30%	1%
Cc1ccccc1CN1C(=O)C(C)S/C1=N/N=C/c1ccco1 (centres undefined)	-3%	1	1%	14%	8%	-9%
CC(C)(O)CC[C@@H](O)[C@](C)(O)[C@H]1CC[C@@]2(O)C3=CC(=O)[C@@H]4C[C@@H](O)[C@@H](O)C[C@]4(C)[C@H]3CC[C@]12C	3%	14	6%	14%	-11%	-35%
CCNC(=S)NNC(=O)c1csc2c1CCCC2	?	13	-24%	19%	3.2µM*	-3%
COCCNC(=S)N1CCN(c2nc(-c3ccccc3)cs2)CC1	-2%	6	2%	1%	17%	-10%
CCOc1cccc(NC(=O)C2CC(=O)N(C)C(=Nc3ccc(F)cc3)S2)c1 (centres undefined)	-1%	.	.	.	.	.
